Test results as given in PubChem BioAssay (Tox21).
Results filed as inconclusive are left out. Calls of active or inactive are those of the source. Unless noted, the call rests on the fitted dose curve; in most records, active means well fitted curve in the direction sought with a large enough effect in the repeat runs; inconclusive means weak or mixed curves; inactive means no such curve, though single readings can be large; an effect the other way counts as inactive or inconclusive.

Experiments:
[1] = qHTS assay to identify small molecule agonists of the peroxisome proliferator-activated receptor delta (PPARd) signaling pathway - cell viability counter screen (AID 743211); further: nearly all actives have a fitted effect of over 55% in size; further: potency means the concentration at half of the fitted maximal effect
Procedure, shortened: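 PPARd-bla HEK293H cells (3000/well) were pre-incubated 5 h at 37 C, then exposed to compound for 17 h at 37 C. After 2 h with LiveBLAzer substrate, CellTiter-Glo was added to the same wells; luminescence read after 30 min at room temperature.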

[2] = molecular target: Peroxisome proliferator-activated receptor delta (Homo sapiens) (UniProt Q03181); experiment: qHTS assay to identify small molecule agonists of the peroxisome proliferator-activated receptor delta (PPARd) signaling pathway (AID 743212; calls by dose curve)
Procedure, shortened: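 Steps: seed PPARd-bla HEK293H cells; incubate 5 h, 37 C, 5% CO2; add compounds in DMSO; incubate, 37 C; add LiveBLAzer B/G FRET substrate; hold 2 h at room temperature; measure fluorescence.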

[3] = qHTS assay to identify small molecule antagonists of the peroxisome proliferator-activated receptor delta (PPARd) signaling pathway - cell viability counter screen (AID 743213); further: nearly all actives have a fitted effect of over 50% in size
Procedure, shortened: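 Same-well viability: cells pre-incubated 5 h, dosed with compound plus 300 nM L165041, kept 17 h at 37 C, FRET substrate 2 h RT, then CellTiter-Glo 30 min RT and luminescence.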

[4] = molecular target: Peroxisome proliferator-activated receptor delta (Homo sapiens) (UniProt Q03181); experiment: qHTS assay to identify small molecule antagonists of the peroxisome proliferator-activated receptor delta (PPARd) signaling pathway (AID 743215; active means well fitted inhibition curve with a large enough effect in the signal ratio in the repeat runs, not every such curve was filed as active; the % refers to the signal ratio;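 further: cells stimulated with agonist L165041 at 300 nM final during compound exposure; series mostly up to about 62 µM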)
Procedure, shortened: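 Cells: HEK293H with a UAS-driven beta-lactamase reporter responsive to PPARd. Compounds were co-added with L165041 (300 nM, final) and incubated 17 h at 37 C before a 2 h room-temperature FRET substrate step and fluorescence reading.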

[5] = qHTS assay to identify small molecule agonists of the farnesoid-X-receptor (FXR) signaling pathway - cell viability counter screen (AID 743218); further: nearly all actives have a fitted effect of over 45% in size; further: potency means the concentration at half of the fitted maximal effect
Procedure, shortened: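 Cells were seeded, left 5 h at 37 C and 5% CO2, then dosed with compound in DMSO for 16 h. After the beta-lactamase FRET read, CellTiter-Glo was added and luminescence measured 30 min later.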

[6] = qHTS assay to identify small molecule antagonists of the farnesoid-X-receptor (FXR) signaling pathway - cell viability counter screen (AID 743221; active means well fitted cell-killing curve with a large enough effect in the repeat runs, not every such curve was filed as active; further: nearly all actives have a fitted effect of over 50% in size; further: potency means the concentration at half of the fitted maximal effect)
Procedure, shortened: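 GeneBLAzer FXR-UAS-bla HEK 293T cells, compound plus chenodeoxycholic acid (50 uM final), 16 h at 37 C. CellTiter-Glo added to the same wells after the beta-lactamase read; luminescence read after 30 min at room temperature as viability.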

[7] = molecular target: Vitamin D3 receptor (Homo sapiens) (UniProt P11473); experiment: qHTS assay to identify small molecule agonists of the vitamin D receptor (VDR) signaling pathway (AID 743222; calls by dose curve)
Procedure, shortened: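 Cells carrying a VDR-driven beta-lactamase reporter are seeded at 2,000 per well and rested 4 h. Compounds in DMSO are added for 16 h at 37C, and FRET substrate fluorescence is measured after 2 h at room temperature.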

[8] = qHTS assay to identify small molecule agonists of the vitamin D receptor (VDR) signaling pathway - cell viability counter screen (AID 743224); further: series mostly up to about 63 µM; nearly all actives have a fitted effect of over 50% in size
Procedure, shortened: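 Cells: VDR-bla, 2,000/well, settled 4 h. Treatment: compounds in DMSO, 16 h, 37C/5% CO2. Readout: CellTiter-Glo luminescence after 30 min RT.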

[9] = qHTS assay to identify small molecule antagonists of the vitamin D receptor (VDR) signaling pathway - cell viability counter screen (AID 743225); further: nearly all actives have a fitted effect of over 50% in size; further: potency means the concentration at half of the fitted maximal effect
Procedure, shortened: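 VDR-UAS-bla HEK 293T cells were plated and incubated 4 h at 37C, then dosed with compound plus 3 nM (final) 1-alpha,25-dihydroxyvitamin D3 for 16 h. After the 2 h beta-lactamase read, viability in the same wells was read as CellTiter-Glo luminescence after 30 min at room temperature.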

[10] = qHTS assay to identify small molecule agonists of the NFkB signaling pathway (AID 1159509; active means well fitted curve in the direction sought with a large enough effect in the signal ratio in the repeat runs, not every such curve was filed as active; the % refers to the signal ratio; further: series mostly up to about 61 µM)
Procedure, shortened: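 Beta-lactamase reporter assay run in quantitative high-throughput format on an NF-kB-responsive ME-180 line, with 5 hr compound treatment and a FRET-based blue/green fluorescence readout.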

[11] = qHTS assay to identify small molecule agonists of the endoplasmic reticulum stress response signaling pathway (AID 1159516; active means well fitted activation curve with a large enough effect in the signal ratio in the repeat runs, not every such curve was filed as active; the % refers to the signal ratio)
Procedure, shortened: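 Cells are seeded at 1,500 per well and incubated overnight. Compounds in DMSO are added for 5 hr at 37 C, then beta-lactamase FRET substrate for 2 hr at room temperature, and fluorescence at 460 and 530 nm is measured.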

[12] = qHTS assay to identify small molecule agonists of the endoplasmic reticulum stress response signaling pathway - cell viability counter screen (AID 1159517; calls by dose curve)
Procedure, shortened: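 After overnight attachment, ESRE-bla HeLa cells were treated with Tox21 library compounds for 5 hr. CellTiter-Glo luminescence, read 30 min post-addition at room temperature, reported viability.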

[13] = qHTS assay to identify small molecule antagonists of the retinoid-related orphan receptor gamma (ROR-gamma) signaling pathway - cell viability counter screen (AID 1159520); further: nearly all actives have a fitted effect of over 50% in size
Procedure, shortened: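 Cytotoxicity was read from cellular ATP (CellTiter-Glo luminescence) after 16 hr at 37 C with 1 uM doxycycline induction. The inducer was added 2 hr after compound transfer to Tet-on ROR gamma CHO cells.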

[14] = molecular target: Nuclear receptor ROR-gamma (Homo sapiens) (UniProt P51449); experiment: qHTS assay to identify small molecule antagonists of the retinoid-related orphan receptor gamma (ROR-gamma) signaling pathway (AID 1159521; further: nearly all actives have a fitted effect of over 50% in size; further: potency means the concentration at half of the fitted maximal effect)
Procedure, shortened: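 Tet-on ROR-gamma CHO cells with ROR response element-luciferase reporter; compounds added 2 hr before 1 uM doxycycline induction, then 16 hr at 37 C. Antagonism scored as decreased ONE-Glo luminescence.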

[15] = qHTS assay to identify small molecule agonists of the AP-1 signaling pathway - cell viability counter screen (AID 1159525; calls by dose curve; further: nearly all actives have a fitted effect of over 55% in size)
Procedure, shortened: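 Intracellular ATP by Cell Titer Glo luminescence (30 min, RT) in the same ME-180 AP-1-bla wells after the 5 h compound exposure at 37 °C. Normalised to tetra n-octyl ammonium bromide and DMSO controls.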

[16] = qHTS assay to identify small molecule agonists of the AP-1 signaling pathway (AID 1159526; calls by dose curve)
[17] = qHTS assay to identify small molecule agonists of the NFkB signaling pathway - cell viability counter screen (AID 1159515; calls by dose curve; further: series mostly up to about 61 µM; nearly all actives have a fitted effect of over 55% in size)
Procedure, shortened: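 Cells are seeded (2,000 NFkB-bla ME-180 per well), rested overnight, and dosed with DMSO-dissolved compounds for 5 hr at 37 C. Viability is then read by CellTiter-Glo luminescence after 30 min at room temperature.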

[18] = molecular target: Vitamin D3 receptor (Homo sapiens) (UniProt P11473); experiment: qHTS assay to identify small molecule antagonists of the vitamin D receptor (VDR) signaling pathway (AID 743223; active means well fitted inhibition curve with a large enough effect in the signal ratio in the repeat runs, not every such curve was filed as active; the % refers to the signal ratio)
Procedure, shortened: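 VDR-bla cells were treated with compound plus 3 nM final 1alpha,25-dihydroxyvitamin D3 for 16 h at 37C. Beta-lactamase reporter read by B/G FRET substrate fluorescence after 2 h at room temperature. qHTS format.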

[19] = molecular target: Bile acid receptor (Homo sapiens) (UniProt Q96RI1); experiment: qHTS assay to identify small molecule agonists of the farnesoid-X-receptor (FXR) signaling pathway (AID 743220; active means well fitted activation curve with a large enough effect in the signal ratio in the repeat runs, not every such curve was filed as active; the % refers to the signal ratio)
Procedure, shortened: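 FXR-UAS-bla HEK 293T cells carrying a UAS-driven beta-lactamase reporter were plated for 5 h at 37C/5% CO2, then exposed to DMSO-dissolved Tox21 10K compounds for 16 h at 37C. A LiveBLAzer B/G FRET substrate was loaded for 2 h at room temperature before fluorescence reading.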

[20] = molecular target: Bile acid receptor (Homo sapiens) (UniProt Q96RI1); experiment: qHTS assay to identify small molecule antagonists of the farnesoid-X-receptor (FXR) signaling pathway (AID 743217; active means well fitted inhibition curve with a large enough effect in the signal ratio in the repeat runs, not every such curve was filed as active; the % refers to the signal ratio)
Procedure, shortened: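 Cells carrying a UAS-driven beta-lactamase reporter (GeneBLAzer FXR-UAS-bla HEK 293T) were plated and rested 5 h at 37 °C. Compounds in DMSO were added alongside chenodeoxycholic acid agonist at 50 uM final and left 16 h at 37 °C before FRET substrate readout.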

Measured: Potency

Sequence of Vitamin D3 receptor (Homo sapiens) (P11473 whole entry, looked up): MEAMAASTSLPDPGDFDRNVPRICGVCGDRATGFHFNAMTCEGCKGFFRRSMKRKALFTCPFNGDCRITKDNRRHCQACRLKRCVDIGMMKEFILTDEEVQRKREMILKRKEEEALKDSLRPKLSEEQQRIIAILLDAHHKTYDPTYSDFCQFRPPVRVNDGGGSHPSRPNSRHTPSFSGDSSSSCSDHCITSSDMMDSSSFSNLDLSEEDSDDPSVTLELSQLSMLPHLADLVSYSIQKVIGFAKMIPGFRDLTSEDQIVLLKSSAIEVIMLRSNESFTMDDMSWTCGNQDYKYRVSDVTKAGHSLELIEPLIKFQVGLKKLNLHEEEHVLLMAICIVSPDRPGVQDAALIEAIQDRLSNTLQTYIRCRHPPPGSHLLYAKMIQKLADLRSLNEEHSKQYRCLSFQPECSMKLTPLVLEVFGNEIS
Sequence of Peroxisome proliferator-activated receptor delta (Homo sapiens) (Q03181 whole entry, looked up): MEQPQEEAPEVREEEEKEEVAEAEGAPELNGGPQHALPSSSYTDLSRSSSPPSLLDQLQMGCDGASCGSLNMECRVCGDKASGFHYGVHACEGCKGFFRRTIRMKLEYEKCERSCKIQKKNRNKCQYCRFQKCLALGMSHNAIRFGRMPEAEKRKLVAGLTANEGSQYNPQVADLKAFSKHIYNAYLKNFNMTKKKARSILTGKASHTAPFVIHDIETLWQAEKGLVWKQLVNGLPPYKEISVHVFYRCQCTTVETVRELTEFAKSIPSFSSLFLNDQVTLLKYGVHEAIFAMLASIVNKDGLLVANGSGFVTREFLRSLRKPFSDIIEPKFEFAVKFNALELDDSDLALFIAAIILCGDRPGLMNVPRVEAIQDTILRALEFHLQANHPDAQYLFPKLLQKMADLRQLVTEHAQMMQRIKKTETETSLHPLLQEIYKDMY
Sequence of Bile acid receptor (Homo sapiens) (Q96RI1 whole entry, looked up): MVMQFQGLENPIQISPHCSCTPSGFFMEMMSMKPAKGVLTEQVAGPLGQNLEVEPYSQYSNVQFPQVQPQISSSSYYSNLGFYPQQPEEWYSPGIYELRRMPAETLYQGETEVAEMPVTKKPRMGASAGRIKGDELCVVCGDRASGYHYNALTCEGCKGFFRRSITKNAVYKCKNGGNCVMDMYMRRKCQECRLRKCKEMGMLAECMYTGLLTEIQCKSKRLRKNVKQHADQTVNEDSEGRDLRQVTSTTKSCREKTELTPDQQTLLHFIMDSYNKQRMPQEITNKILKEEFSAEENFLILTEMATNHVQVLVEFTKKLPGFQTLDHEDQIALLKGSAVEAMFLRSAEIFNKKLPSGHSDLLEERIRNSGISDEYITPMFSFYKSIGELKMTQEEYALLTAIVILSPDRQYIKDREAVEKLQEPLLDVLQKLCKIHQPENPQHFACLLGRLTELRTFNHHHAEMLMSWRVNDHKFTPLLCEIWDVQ

O=c1[nH]c2ccc(Cl)cc2o1
not listed: [17] | [18] | [19] | [20]
inactive: all other assays above

Brc1cc2ccccc2c2ccccc12
active: [14] 21.8 µM
inactive: [1] | [3] | [5] | [6] | [8] | [9] | [10] | [17] | [15]

CCCC(=O)C(=O)O
not listed: [4] | [7] | [17] | [18] | [19] | [20]
inactive: all other assays above

CC(=O)c1ccc([N+](=O)[O-])cc1
not listed: [11] | [12] | [14] | [19] | [20]
inactive: all other assays above

OCCN1CCN(CCCN2c3ccccc3Sc3ccc(Cl)cc32)CC1
inactive: [2] | [19] | [8] | [10] | [17]
active: [1] 29.8 µM | [5] 26.6 µM | [6] 26.6 µM | [9] 23.9 µM

CCCCCCC(C)(C)C(=O)O
not listed: [17] | [18]
inactive: all other assays above

CCOC(=O)/C=C/C(=O)OCC
not listed: [11] | [12] | [14] | [19] | [20]
inactive: all other assays above

O=C(O)CCc1nc(-c2ccccc2)c(-c2ccccc2)o1
not listed: [2] | [4] | [11] | [12] | [14] | [18] | [19] | [20]
inactive: all other assays above
